According to the supplement of paper PMC10849652:
Targets with a hit are over-represented here; the source holds about 8,800 in all. About 0.5% of all pairs of compound and target were hits. Unmarked numbers belong to inactive results.

What follows are targets tested with CS(=O)(=O)N1CCN(Cc2cc3nc(-c4cccc5[nH]ncc45)nc(N4CCOCC4)c3s2)CC1 [pictilisib] (assay: log2 fold change, soluble protein after heating vs DMSO (PISA); higher = thermal stabilisation; K562 lysate, 10 uM; active = over 0.2 and 3.5 SD of the protein, either way, in both replicates (recomputed)).
Outline: (§1)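 The values are log-two fold changes in thermal stability compared with solvent controls and come from duplicates. They were obtained by TMTpro 16plex LC-MS/MS, with channel sums equalised, on the supernatant after 21,000xg for 90 min. That supernatant came from crude K562 extract at 1 mg/mL protein treated with 10 μM compound for 30 min, heated for 3 min across 48°C-58°C, pooled and brought to 0.5% NP-40 at 4°C.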

Sequence of UniProt Q9BTC8 (Q9BTC8 whole entry, looked up): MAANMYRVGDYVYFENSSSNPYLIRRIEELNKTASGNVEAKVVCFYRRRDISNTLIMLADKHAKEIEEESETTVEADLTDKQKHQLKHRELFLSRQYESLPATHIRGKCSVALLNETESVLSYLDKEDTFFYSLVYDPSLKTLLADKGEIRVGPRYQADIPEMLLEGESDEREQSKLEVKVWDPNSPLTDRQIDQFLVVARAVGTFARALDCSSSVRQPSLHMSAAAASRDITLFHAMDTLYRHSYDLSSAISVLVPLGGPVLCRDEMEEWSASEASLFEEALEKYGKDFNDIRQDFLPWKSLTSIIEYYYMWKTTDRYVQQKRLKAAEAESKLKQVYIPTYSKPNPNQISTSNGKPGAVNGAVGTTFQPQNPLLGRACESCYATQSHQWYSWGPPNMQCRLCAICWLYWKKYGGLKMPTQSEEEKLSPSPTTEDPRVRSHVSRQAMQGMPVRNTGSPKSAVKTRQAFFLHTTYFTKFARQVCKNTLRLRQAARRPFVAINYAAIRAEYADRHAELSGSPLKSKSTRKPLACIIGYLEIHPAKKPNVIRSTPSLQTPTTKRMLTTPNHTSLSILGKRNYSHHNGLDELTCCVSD
Sequence of UniProt Q9BTX1 (Q9BTX1 whole entry, looked up): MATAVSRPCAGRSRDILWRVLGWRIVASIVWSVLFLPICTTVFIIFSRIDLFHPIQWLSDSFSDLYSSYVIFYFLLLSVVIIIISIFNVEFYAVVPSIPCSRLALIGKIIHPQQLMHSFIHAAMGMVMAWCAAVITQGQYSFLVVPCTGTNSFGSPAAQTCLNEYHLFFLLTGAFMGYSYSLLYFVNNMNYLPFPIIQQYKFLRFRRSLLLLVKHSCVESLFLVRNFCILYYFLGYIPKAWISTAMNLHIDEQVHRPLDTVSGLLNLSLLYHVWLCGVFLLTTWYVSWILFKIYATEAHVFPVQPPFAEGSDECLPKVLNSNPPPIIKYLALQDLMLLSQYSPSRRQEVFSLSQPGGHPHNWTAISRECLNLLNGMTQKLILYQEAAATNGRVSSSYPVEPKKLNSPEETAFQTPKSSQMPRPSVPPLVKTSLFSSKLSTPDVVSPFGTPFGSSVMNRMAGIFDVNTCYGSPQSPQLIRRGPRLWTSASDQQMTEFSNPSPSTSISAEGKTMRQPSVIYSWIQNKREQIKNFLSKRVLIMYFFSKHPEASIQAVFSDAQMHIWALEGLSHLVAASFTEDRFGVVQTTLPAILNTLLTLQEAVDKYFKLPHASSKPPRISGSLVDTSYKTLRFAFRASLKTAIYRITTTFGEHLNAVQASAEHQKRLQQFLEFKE
Sequence of UniProt Q6KC79 (Q6KC79 whole entry, looked up): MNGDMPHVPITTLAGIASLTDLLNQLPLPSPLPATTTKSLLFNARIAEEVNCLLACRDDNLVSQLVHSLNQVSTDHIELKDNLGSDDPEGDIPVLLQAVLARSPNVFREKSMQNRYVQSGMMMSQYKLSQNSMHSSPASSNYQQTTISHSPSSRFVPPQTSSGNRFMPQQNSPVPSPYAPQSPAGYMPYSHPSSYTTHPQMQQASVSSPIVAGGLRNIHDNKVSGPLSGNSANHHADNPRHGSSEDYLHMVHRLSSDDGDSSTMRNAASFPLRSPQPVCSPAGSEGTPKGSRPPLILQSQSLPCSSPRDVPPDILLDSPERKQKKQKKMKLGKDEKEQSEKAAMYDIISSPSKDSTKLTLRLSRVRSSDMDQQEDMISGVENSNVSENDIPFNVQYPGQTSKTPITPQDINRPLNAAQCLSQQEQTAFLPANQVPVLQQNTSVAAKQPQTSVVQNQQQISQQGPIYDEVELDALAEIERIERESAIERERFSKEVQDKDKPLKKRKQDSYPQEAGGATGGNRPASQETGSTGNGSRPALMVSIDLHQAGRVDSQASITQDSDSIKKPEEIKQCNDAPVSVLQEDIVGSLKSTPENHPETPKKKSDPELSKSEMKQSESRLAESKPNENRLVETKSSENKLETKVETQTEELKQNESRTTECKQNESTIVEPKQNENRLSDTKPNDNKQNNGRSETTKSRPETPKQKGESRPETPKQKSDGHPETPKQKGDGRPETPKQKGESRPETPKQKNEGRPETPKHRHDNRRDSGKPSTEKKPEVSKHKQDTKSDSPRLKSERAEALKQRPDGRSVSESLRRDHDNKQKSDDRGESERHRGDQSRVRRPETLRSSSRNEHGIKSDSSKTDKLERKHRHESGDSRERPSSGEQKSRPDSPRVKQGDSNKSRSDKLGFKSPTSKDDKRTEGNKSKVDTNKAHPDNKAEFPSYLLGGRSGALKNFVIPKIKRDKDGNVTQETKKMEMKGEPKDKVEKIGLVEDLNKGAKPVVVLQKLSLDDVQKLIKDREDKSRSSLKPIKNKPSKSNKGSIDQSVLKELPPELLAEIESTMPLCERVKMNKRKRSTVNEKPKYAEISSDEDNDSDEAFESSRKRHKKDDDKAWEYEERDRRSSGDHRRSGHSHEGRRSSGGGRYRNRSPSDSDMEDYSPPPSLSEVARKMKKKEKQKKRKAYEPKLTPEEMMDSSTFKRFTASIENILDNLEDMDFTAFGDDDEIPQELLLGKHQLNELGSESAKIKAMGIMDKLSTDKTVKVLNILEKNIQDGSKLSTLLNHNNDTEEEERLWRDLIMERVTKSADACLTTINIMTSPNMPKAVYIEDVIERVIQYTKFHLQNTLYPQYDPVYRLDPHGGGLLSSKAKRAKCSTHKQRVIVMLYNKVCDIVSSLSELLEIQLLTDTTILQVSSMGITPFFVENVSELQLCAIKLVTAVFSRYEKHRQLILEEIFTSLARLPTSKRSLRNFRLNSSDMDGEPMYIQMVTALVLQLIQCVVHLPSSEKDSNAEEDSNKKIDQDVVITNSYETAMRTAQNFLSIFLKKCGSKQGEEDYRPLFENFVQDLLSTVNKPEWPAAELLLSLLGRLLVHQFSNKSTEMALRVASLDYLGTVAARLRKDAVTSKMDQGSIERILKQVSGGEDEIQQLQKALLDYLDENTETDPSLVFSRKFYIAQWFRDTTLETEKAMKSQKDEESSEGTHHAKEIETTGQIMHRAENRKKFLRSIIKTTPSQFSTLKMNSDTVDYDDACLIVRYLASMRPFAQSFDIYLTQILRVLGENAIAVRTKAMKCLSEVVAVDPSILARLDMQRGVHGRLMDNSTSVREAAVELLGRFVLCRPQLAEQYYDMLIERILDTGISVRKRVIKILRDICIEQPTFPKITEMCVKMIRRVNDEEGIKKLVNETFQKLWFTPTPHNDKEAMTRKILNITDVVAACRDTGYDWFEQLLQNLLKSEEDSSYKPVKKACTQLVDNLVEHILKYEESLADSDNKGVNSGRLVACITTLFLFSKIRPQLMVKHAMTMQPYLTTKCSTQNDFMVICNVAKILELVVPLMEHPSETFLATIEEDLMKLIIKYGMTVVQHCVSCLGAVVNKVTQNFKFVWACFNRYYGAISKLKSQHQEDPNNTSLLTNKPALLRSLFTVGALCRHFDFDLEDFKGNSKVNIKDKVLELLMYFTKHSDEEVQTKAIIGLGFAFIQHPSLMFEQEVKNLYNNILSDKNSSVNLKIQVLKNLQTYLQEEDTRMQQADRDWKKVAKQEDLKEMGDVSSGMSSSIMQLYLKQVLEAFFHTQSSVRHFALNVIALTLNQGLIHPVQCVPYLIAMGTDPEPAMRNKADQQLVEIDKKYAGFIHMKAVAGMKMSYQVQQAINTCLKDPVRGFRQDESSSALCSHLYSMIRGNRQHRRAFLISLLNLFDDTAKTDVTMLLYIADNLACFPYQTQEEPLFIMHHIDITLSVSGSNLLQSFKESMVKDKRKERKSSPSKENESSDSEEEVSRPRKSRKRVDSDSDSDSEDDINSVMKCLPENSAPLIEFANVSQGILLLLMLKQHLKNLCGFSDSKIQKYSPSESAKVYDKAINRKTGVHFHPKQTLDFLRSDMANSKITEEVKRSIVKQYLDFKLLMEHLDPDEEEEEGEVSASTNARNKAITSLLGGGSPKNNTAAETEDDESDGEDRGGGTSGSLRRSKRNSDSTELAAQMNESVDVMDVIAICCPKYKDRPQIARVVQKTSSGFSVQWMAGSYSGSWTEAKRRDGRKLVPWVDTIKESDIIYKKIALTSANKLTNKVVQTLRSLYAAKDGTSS
Sequence of UniProt Q9Y639 (Q9Y639 whole entry, looked up): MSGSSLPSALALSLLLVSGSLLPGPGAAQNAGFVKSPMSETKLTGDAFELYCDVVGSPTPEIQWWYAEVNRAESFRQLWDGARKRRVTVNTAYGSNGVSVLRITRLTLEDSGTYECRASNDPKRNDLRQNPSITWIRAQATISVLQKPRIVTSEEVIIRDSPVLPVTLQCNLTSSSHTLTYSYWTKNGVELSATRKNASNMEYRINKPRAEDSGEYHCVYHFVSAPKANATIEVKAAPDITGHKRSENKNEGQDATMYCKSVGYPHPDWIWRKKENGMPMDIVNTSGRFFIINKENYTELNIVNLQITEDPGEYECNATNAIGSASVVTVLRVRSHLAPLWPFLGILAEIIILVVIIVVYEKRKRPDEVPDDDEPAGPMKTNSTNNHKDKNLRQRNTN
Sequence of UniProt Q9BZD4 (Q9BZD4 whole entry, looked up): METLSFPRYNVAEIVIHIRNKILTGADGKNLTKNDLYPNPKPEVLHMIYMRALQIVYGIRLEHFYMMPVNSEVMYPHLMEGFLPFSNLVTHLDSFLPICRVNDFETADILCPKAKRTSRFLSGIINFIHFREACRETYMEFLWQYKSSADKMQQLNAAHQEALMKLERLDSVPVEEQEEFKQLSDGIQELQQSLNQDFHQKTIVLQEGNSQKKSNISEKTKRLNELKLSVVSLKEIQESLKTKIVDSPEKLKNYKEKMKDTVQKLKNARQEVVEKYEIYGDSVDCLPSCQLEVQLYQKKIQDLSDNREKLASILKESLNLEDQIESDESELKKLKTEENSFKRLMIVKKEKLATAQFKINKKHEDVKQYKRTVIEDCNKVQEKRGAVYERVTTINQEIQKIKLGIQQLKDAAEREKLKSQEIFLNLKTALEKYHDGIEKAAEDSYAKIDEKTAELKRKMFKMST

Target | log2 fold change
OGFOD2 (UniProt Q6N063) | -0.031
MTA2 (UniProt O94776) | 0.017
NDC1 (UniProt Q9BTX1) | -0.012
OLA1 (UniProt Q9NTK5) | 0.013
OCRL (UniProt Q01968) | -0.029
NCAPG2 (UniProt Q86XI2) | -0.006
NUP133 (UniProt Q8WUM0) | -0.01
NCKAP1L (UniProt P55160) | 0
MRPL53 (UniProt Q96EL3) | -0.004
MRPS12 (UniProt O15235) | -0.024
NDUFS1 isoform 2 (UniProt P28331) | -0.014
NCOR2 (UniProt C9J0Q5) | -0.028
NUP205 (UniProt Q92621) | -0.041
MTOR (UniProt P42345) | -0.016
NF1 (UniProt P21359) | -0.022
ORC5 (UniProt O43913) | -0.049
OSBP2 (UniProt Q969R2) | 0.024
PANK2 (UniProt Q9BZ23) | 0.143

Target | log2 fold change
MYCBP2 (UniProt O75592) | -0.026
NPTN (UniProt Q9Y639) | -0.045
NNT (UniProt Q13423) | -0.046
OAT (UniProt P04181) | 0.021
MTHFD1, A0A384N5Y3 | -0.003
NIPBL (UniProt Q6KC79) | -0.081
NBEAL2 (UniProt Q6ZNJ1) | -0.016
N4BP2 (UniProt Q86UW6) | 0.054
NFKBIE (UniProt O00221) | 0.002
MTA3 (UniProt Q9BTC8) | 0.026
NFATC4 isoform 2 (UniProt Q14934) | 0.003
NAA35 (UniProt Q5VZE5) | 0.032
OPA1 isoform 2 (UniProt O60313) | 0.002
NAA30 (UniProt Q147X3) | -0.028
MYO1C (UniProt O00159) | 0.007
NUF2 (UniProt Q9BZD4) | -0.028
NCAPH (UniProt Q15003) | 0.005

Each target was assayed with C[C@@H](Oc1cc(-c2cnn(C3CCNCC3)c2)cnc1N)c1c(Cl)ccc(F)c1Cl [crizotinib] in the same assay as above.
Outline: as §1

Target | log2 fold change
OGFOD2 (UniProt Q6N063) | -0.017
MTA2 (UniProt O94776) | 0
NDC1 (UniProt Q9BTX1) | -0.027
OLA1 (UniProt Q9NTK5) | -0.005
OCRL (UniProt Q01968) | -0.047
NCAPG2 (UniProt Q86XI2) | -0.048
NUP133 (UniProt Q8WUM0) | -0.093
NCKAP1L (UniProt P55160) | -0.061
MRPL53 (UniProt Q96EL3) | 0.031
MRPS12 (UniProt O15235) | -0.019
NDUFS1 isoform 2 (UniProt P28331) | 0.034
NCOR2 (UniProt C9J0Q5) | 0.116
NUP205 (UniProt Q92621) | -0.1
MTOR (UniProt P42345) | -0.068
NF1 (UniProt P21359) | -0.075
ORC5 (UniProt O43913) | -0.137
OSBP2 (UniProt Q969R2) | -0.074
PANK2 (UniProt Q9BZ23) | -0.073

Target | log2 fold change
MYCBP2 (UniProt O75592) | -0.07
NPTN (UniProt Q9Y639) | -0.058
NNT (UniProt Q13423) | 0.03
OAT (UniProt P04181) | -0.034
MTHFD1, A0A384N5Y3 | -0.064
NIPBL (UniProt Q6KC79) | -0.034
NBEAL2 (UniProt Q6ZNJ1) | -0.069
N4BP2 (UniProt Q86UW6) | 0.002
NFKBIE (UniProt O00221) | -0.027
MTA3 (UniProt Q9BTC8) | -0.058
NFATC4 isoform 2 (UniProt Q14934) | -0.132
NAA35 (UniProt Q5VZE5) | -0.031
OPA1 isoform 2 (UniProt O60313) | -0.096
NAA30 (UniProt Q147X3) | -0.01
MYO1C (UniProt O00159) | -0.09
NUF2 (UniProt Q9BZD4) | -0.024
NCAPH (UniProt Q15003) | -0.019

The targets below were run with C[C@H](C1=CC=C(C=C1)C(=O)NC2=C3C=CNC3=NC=C2)N in the same assay as above.
Outline: as §1

Target | log2 fold change
OGFOD2 (UniProt Q6N063) | -0.029
MTA2 (UniProt O94776) | 0.013
NDC1 (UniProt Q9BTX1) | -0.333 (active)
OLA1 (UniProt Q9NTK5) | -0.088
OCRL (UniProt Q01968) | -0.029
NCAPG2 (UniProt Q86XI2) | -0.108
NUP133 (UniProt Q8WUM0) | -0.075
NCKAP1L (UniProt P55160) | -0.002
MRPL53 (UniProt Q96EL3) | 0.079
MRPS12 (UniProt O15235) | 0.003
NDUFS1 isoform 2 (UniProt P28331) | 0.009
NCOR2 (UniProt C9J0Q5) | 0.018
NUP205 (UniProt Q92621) | -0.047
MTOR (UniProt P42345) | -0.042
NF1 (UniProt P21359) | -0.031
ORC5 (UniProt O43913) | -0.009
OSBP2 (UniProt Q969R2) | -0.666 (active)
PANK2 (UniProt Q9BZ23) | -0.023

Target | log2 fold change
MYCBP2 (UniProt O75592) | -0.028
NPTN (UniProt Q9Y639) | -0.011
NNT (UniProt Q13423) | 0.013
OAT (UniProt P04181) | -0.066
MTHFD1, A0A384N5Y3 | 0.04
NIPBL (UniProt Q6KC79) | 0.039
NBEAL2 (UniProt Q6ZNJ1) | -0.006
N4BP2 (UniProt Q86UW6) | -0.236 (active)
NFKBIE (UniProt O00221) | 0.066
MTA3 (UniProt Q9BTC8) | -0.022
NFATC4 isoform 2 (UniProt Q14934) | -0.187
NAA35 (UniProt Q5VZE5) | 0.082
OPA1 isoform 2 (UniProt O60313) | -0.013
NAA30 (UniProt Q147X3) | -0.025
MYO1C (UniProt O00159) | 0.027
NUF2 (UniProt Q9BZD4) | -0.023
NCAPH (UniProt Q15003) | -0.015
